Bioassay records as filed in PubChem BioAssay.
RORgamma inh – qHTS for inhibitors of ROR gamma transcriptional activity; Nuclear receptor ROR-gamma (Mus musculus), P51450; Drosophila S2 Gal4-RORgamma UAS-luciferase reporter, 20 h; Potency, µM (top dose mostly 53.6 µM), without a hit: top-dose activity change, negative = inhibition, actives largely listed as inhibitors; 310,000 tested, 5.4% active; note: % is set by controls: 0 for no effect and ±100 for the full control effect; nearly all actives have a fitted effect of over 60% in size
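Drosophila Schneider cells stably carrying a metallothionein-driven Gal4 DBD–ROR gamma fusion and a UAS-Photinus luciferase reporter were exposed to compound for 1 hr, then induced with copper sulfate (700 uM final) for 20 hr at ambient temperature before luminescence reading.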
Epigenetic derep – Quantitative High-Throughput Screen for Regulators of Epigenetic Control. murine LDR cells, GFP reporter derepression, 30 h. Potency, µM (titrated, usually from 53.9 µM), inactives show at the top dose GFP activation, hits mostly activators. 280,000 tested, 0.2% active; note: % of control where 0% means no effect; nearly all actives have a fitted effect of over 60% in size
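Murine LDR cells carrying a silenced, genomically integrated CMV-driven GFP reporter were exposed to compound for 30 hours at 37 C. After PBS washes, GFP-positive cells (20–120 um objects) were counted by laser-scanning microplate cytometry.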
PINK1 expr mod – A Quantitative High throughput Screen to Identify Chemical Modulators of PINK1 Expression | PINK1 immunofluorescence, high-content cytometry, 24 h | Potency, µM (highest dose often 76.6 µM), without a hit: at the top dose activation (PINK1 increase), most hits filed as activators | 410,000 tested, 0.2% active | AID 624263, 2012; active = well fitted activation curve with a large enough effect; inconclusive = small, poorly fitted or top-dose-only effect; cell line not stated here; note: % of control where 0% means no effect; nearly all actives have a fitted effect of over 65% in size
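Stable cell line, 250 cells/well, 12 h attachment; compounds pinned at 5 concentrations, 24 h; CCCP control. Fixed with nuclear dye, primary antibodies 12 h at 10 degrees C, secondary plus cell stain; laser-scanning cytometer read.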
Sfp inh – qHTS Assay for Inhibitors of Bacillus subtilis Sfp phosphopantetheinyl transferase (PPTase) | 4'-phosphopantetheinyl transferase ffp (Bacillus subtilis), Q9F4F7 | Biochemical Sfp PPTase activity, qHTS | Potency, µM, for the others: largest response in the series, negative = inhibition, usual class: inhibitors | 310,000 tested, 3.5% active;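 note: the enzyme is Sfp with the accession as filed and its product quenches rhodamine fluorescence; 0% = enzyme reaction without inhibitor and -100% = no enzyme wells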
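After 15 min at room temperature with compound, 15 nM Sfp received 5 uM rhodamine-CoA plus 12.5 uM BHQ-2-ybbR (50 mM Hepes pH 7.6, 10 mM MgCl2). Rate came from the fluorescence difference over 30 min, ex 525/em 598 nm.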
VP16 counter – VP16 counterscreen qHTS for inhibitors of ROR gamma transcriptional activity; Drosophila S2 Gal4-VP16 UAS-luciferase, luminescence, 20 h; Potency, µM (highest dose often 53.6 µM), for the others: at the highest dose activity, negative = inhibition, usual class: inhibitors; 310,000 tested, 3.5% active; AID 2546, 2010;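 note: Gal4-VP16 expression switched on by copper sulfate through the metallothionein promoter; % is set by controls: 0 for no effect and ±100 for the full control effect; nearly all actives have a fitted effect of over 50% in size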
ClpP mod – qHTS Assay for Activators of ClpP. purified B. subtilis ClpP, FRET peptide cleavage, 20 min. AID 651965, 2013. ATP-dependent Clp protease proteolytic subunit (Bacillus subtilis (strain 168)), P80244. 340,000 tested, 1.9% active. Potency, µM (doses to about 57.5 µM), for inactives: top-dose activity change, negative = active; active = well fitted falling curve with a large enough effect; inconclusive = small, poorly fitted or top-dose-only effect; inactive = no such curve, though single readings can be large or run the other way; note: the source files actives as falling curves though it sought activators and does not explain the sign; nearly all actives have a fitted effect of over 65% in size
Target sequence (P80244 whole entry, looked up): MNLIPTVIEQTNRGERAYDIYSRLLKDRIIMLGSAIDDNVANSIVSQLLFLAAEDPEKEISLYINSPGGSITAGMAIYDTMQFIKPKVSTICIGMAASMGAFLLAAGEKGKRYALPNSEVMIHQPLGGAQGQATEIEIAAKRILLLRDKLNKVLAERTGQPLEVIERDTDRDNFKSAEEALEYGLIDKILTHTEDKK
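Purified B. subtilis ClpP, 10 microg/mL final in Tris/HCl pH8 with KCl, BSA, glycerol and Tween-20, cleaved an Abz/nitrotyrosine-quenched decapeptide. Fluorescence (ex 320, em 430) was read at 0 and 20 min at room temperature. Delta was normalized to 5.8 microM ADEP and DMSO/no-enzyme controls.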
* = called active by the depositor; ? = inconclusive; nt = no result given; [ ] = another dose, or the depositor's remark. Only some compounds are listed: those with a hit (about 8.1% of all), similar ones and a draw of the others. Unless noted, calls come from the whole dose curve; as a rule, active = well fitted curve in the direction sought with a large enough effect; inconclusive = small, poorly fitted or top-dose-only effect, or another doubt; inactive = no such curve, though single readings can be large; an effect the other way counts as inactive or inconclusive. Potency is the fitted concentration of half-maximal effect.

SMILES | RORgamma inh | Epigenetic derep | PINK1 expr mod | Sfp inh | VP16 counter | ClpP mod
CCCc1c(C(=O)OCC)sc(N)c1C#N | -7% | -1% | -1% | 63µM* | -4%[10 µM] | nt
Cc1ccc(C)c(NC(=O)CN(C)S(=O)(=O)c2ccc3c(c2)CCC(=O)N3)c1 | nt | 0% | 0% | nt | nt | 1%
CS(=O)(=O)N1CCN(c2ccc(NC(=O)c3ccc(-c4ccc(Cl)cc4)o3)cc2)CC1 | -36% | 0% | 14µM* | 11% | -25% | -10%
COc1ccc(N(C(=O)c2ccco2)C(C(=O)NC2CCCC2)c2cccs2)cc1 (stereo unspecified) | 7% | 2% | 3% | 3% | 11% | nt
O=C(CCCN1C(=O)/C(=C\c2ccccc2)SC1=S)Nc1ccc(C(=O)O)cc1 | -5% | nt | 0% | 7% | -8% | nt
O=c1c2c(nc3c(-c4ccccc4)c[nH]n13)CCC2 | 6.3µM* | -1% | 1%[38.3 µM] | 5% | ? | 25µM*
O=C1CCCc2c1[nH]c1ccc(CN3CCCCC3)cc21 | -2% | 0% | 0%[38.3 µM] | 8% | -2% | 28µM*
Cc1ccc(N2CN=c3s/c(=C\c4cccnc4)c(=O)n3C2)cc1 | -29% | 0% | -2% | -27% | -8% | -3%
NC1=NC(=Nc2ccc(S(=O)(=O)N3CCOCC3)cc2)c2ccccc21 | 1% | -2% | 6% | -22% | -2% | nt
Cc1cc(C)c2c(=O)[nH]c(SCC(=O)Nc3ccccc3)nc2n1 | -15% | -3% | -1% | -20% | -2% | ?
CCC(=O)Nc1nnc(-c2ccco2)o1 | ? | -1% | 5% | -6% | -14% | -10%
O=C(/C=C/c1ccco1)NC(=S)Nc1ccc(O)c(-c2nc3ccccc3s2)c1 | 2µM* | -1% | -1% | -19% | 2µM* | -8%
O=C(NCCOCCO)C(=O)Nc1c2c(nn1-c1ccc(F)cc1)CSC2 | nt | 1% | 1% | nt | nt | -2%
COCC(=O)Nc1cc(OC)cc(OC)c1 | -8% | -1% | 2% | 15% | 3% | 28µM*
CCOC(=O)Cc1csc(NC(=S)NC(=O)CC(C)C)n1 | 11µM* | 0% | 5% | -10% | ? | nt
O=C(Nc1nnc(-c2cccs2)o1)c1cccc(C(F)(F)F)c1 | 0.11µM* | 0% | 3% | 14% | 0.11µM* | -1%
NC(N)=NS(=O)(=O)c1ccc(NC(=S)NC(=O)c2sc3ccccc3c2Cl)cc1 | -3%[10 µM] | 0% | 1% | 56µM* | -4% | -2%
CC(C)Cc1ccc(C2=CSC3=NCCN23)cc1 | nt | nt | 0% | nt | nt | nt
Nc1ccc2cccnc2c1 | nt | nt | 3% | nt | nt | -7%
Clc1nc(CN2CCOCC2)nc2sc3c(c12)CCC3 | ? | -2% | 0% | 3% | 23% | -4%
Clc1nc(-c2cccnc2)nc2scc(-c3ccccc3)c12 | ? | -3% | 7% | -48% | 9% | -29%
COC(=O)c1ccc(NC(=S)Nc2ccc3ccccc3c2)cc1 | 13µM* | -3% | 9% | -15% | ? | -26%
COc1cccc2cc(S(=O)(=O)c3ccc(F)c(C)c3)c(=O)oc12 | nt | 0% | 1% | nt | nt | 0%
Cn1c(=O)[nH]c(=O)c2c1nc(NN)n2CCOc1ccccc1 | 1% | nt | -2% | 25µM* | 4% | 2%
CC(Sc1nc(C(C)(C)C)cc(-c2ccccc2)c1C#N)C(=O)Nc1ccccc1 (stereo unspecified) | -12% | 0% | 8% | 14µM* | -9% | -2%
